# Reference: article PMC11006913
# Residue numbers refer to the chain shown, from its start.
# Legend:
# Assay in all cases: PBM; 200 nM protein, PBS
# Settings in all cases: dsDNA, one strand shown
# PAX4 [1] = target: T1, PAX4 (Homo sapiens, UniProt O43316 9-242, R200K)
# T1 sequence: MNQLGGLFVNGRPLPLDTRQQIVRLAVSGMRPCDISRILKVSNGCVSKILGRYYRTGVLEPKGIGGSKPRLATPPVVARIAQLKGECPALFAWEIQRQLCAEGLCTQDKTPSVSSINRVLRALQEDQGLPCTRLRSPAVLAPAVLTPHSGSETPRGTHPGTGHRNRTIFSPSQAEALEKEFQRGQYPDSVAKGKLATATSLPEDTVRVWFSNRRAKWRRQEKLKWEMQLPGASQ
# PAX4 [2] = target: T2, PAX4 (Homo sapiens, UniProt O43316 9-242)
# T2 sequence: T1 sequence with K192R
# PAX4 [3] = target: T3, PAX4 (Homo sapiens, UniProt O43316 9-242, R200Q)
# T3 sequence: T1 sequence with K192Q
# PAX4 [4] = target: T4, PAX4 (Homo sapiens, UniProt O43316 9-242, F177V)
# T4 sequence: T1 sequence with F169V, K192R
# PAX4 [5] = target: T5, PAX4 (Homo sapiens, UniProt O43316 9-242, F177Y)
# T5 sequence: T1 sequence with F169Y, K192R
# PAX4 [6] = target: T6, PAX4 (Homo sapiens, UniProt O43316 9-242, R227W)
# T6 sequence: T1 sequence with K192R, R219W
# NKX3-2 [7] = target: NKX3-2 (Homo sapiens, UniProt P78367 192-278, P234S)
# NKX3-2 [8] = target: NKX3-2 (Homo sapiens, UniProt P78367 192-278)
# PRRX1 [9] = target: PRRX1 (Homo sapiens, UniProt P54821 80-166, F113S)
# PRRX1 [10] = target: PRRX1 (Homo sapiens, UniProt P54821 80-166)
# PRRX1 (Homo sapiens, UniProt P54821 80-166), sequence (P54821 80-166): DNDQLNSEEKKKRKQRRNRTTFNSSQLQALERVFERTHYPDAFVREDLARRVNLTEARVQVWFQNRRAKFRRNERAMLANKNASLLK
# NKX3-2 (Homo sapiens, UniProt P78367 192-278), sequence (P78367 192-278): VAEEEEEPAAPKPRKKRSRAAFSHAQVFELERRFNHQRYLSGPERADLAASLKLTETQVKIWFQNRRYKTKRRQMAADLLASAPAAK
# NKX3-2 (Homo sapiens, UniProt P78367 192-278, P234S), sequence (P78367 192-278 P234S): as the sequence (P78367 192-278) above, with P43S counted along it
# PRRX1 (Homo sapiens, UniProt P54821 80-166, F113S), sequence (P54821 80-166 F113S): as the sequence (P54821 80-166) above, with F34S counted along it
Sequence,binding signal (PAX4 [1]),binding signal (PAX4 [2]),binding signal (PAX4 [3]),binding signal (PAX4 [4]),binding signal (PAX4 [5]),binding signal (PAX4 [6]),binding signal (NKX3-2 [7]),binding signal (NKX3-2 [8]),binding signal (PRRX1 [9]),binding signal (PRRX1 [10])
CTAATCAG,"11.2 upbm affinity estimate (log intensity, higher = more binding, comparable within an allelic series)","11.6 upbm affinity estimate (log intensity, higher = more binding, comparable within an allelic series)","11.3 upbm affinity estimate (log intensity, higher = more binding, comparable within an allelic series)","10.1 upbm affinity estimate (log intensity, higher = more binding, comparable within an allelic series)","10.5 upbm affinity estimate (log intensity, higher = more binding, comparable within an allelic series)","10.3 upbm affinity estimate (log intensity, higher = more binding, comparable within an allelic series)",–,–,–,–
ATAATGCG,"11.6 upbm affinity estimate (log intensity, higher = more binding, comparable within an allelic series)",–,–,–,"10.9 upbm affinity estimate (log intensity, higher = more binding, comparable within an allelic series)","10.9 upbm affinity estimate (log intensity, higher = more binding, comparable within an allelic series)",–,–,–,–
GGGCGCGA,"9.18 upbm affinity estimate (log intensity, higher = more binding, comparable within an allelic series)","9.18 upbm affinity estimate (log intensity, higher = more binding, comparable within an allelic series)","9.16 upbm affinity estimate (log intensity, higher = more binding, comparable within an allelic series)","9.01 upbm affinity estimate (log intensity, higher = more binding, comparable within an allelic series)","9.02 upbm affinity estimate (log intensity, higher = more binding, comparable within an allelic series)","9.14 upbm affinity estimate (log intensity, higher = more binding, comparable within an allelic series)","10.6 upbm affinity estimate (log intensity, higher = more binding, comparable within an allelic series)","10.6 upbm affinity estimate (log intensity, higher = more binding, comparable within an allelic series)",–,–
ACGAATTA,"11.6 upbm affinity estimate (log intensity, higher = more binding, comparable within an allelic series)","12.1 upbm affinity estimate (log intensity, higher = more binding, comparable within an allelic series)","11.7 upbm affinity estimate (log intensity, higher = more binding, comparable within an allelic series)","10.3 upbm affinity estimate (log intensity, higher = more binding, comparable within an allelic series)","11 upbm affinity estimate (log intensity, higher = more binding, comparable within an allelic series)","10.8 upbm affinity estimate (log intensity, higher = more binding, comparable within an allelic series)",–,–,–,–
ACTAATTC,"11.6 upbm affinity estimate (log intensity, higher = more binding, comparable within an allelic series)","12.1 upbm affinity estimate (log intensity, higher = more binding, comparable within an allelic series)","11.8 upbm affinity estimate (log intensity, higher = more binding, comparable within an allelic series)","10.4 upbm affinity estimate (log intensity, higher = more binding, comparable within an allelic series)","10.9 upbm affinity estimate (log intensity, higher = more binding, comparable within an allelic series)","10.9 upbm affinity estimate (log intensity, higher = more binding, comparable within an allelic series)",–,–,–,–
CGCCCGGC,"9.26 upbm affinity estimate (log intensity, higher = more binding, comparable within an allelic series)","9.23 upbm affinity estimate (log intensity, higher = more binding, comparable within an allelic series)","9.1 upbm affinity estimate (log intensity, higher = more binding, comparable within an allelic series)","8.97 upbm affinity estimate (log intensity, higher = more binding, comparable within an allelic series)","9.01 upbm affinity estimate (log intensity, higher = more binding, comparable within an allelic series)","9.06 upbm affinity estimate (log intensity, higher = more binding, comparable within an allelic series)",–,–,–,–
TAGTATAA,"10.7 upbm affinity estimate (log intensity, higher = more binding, comparable within an allelic series)","10.8 upbm affinity estimate (log intensity, higher = more binding, comparable within an allelic series)","10.8 upbm affinity estimate (log intensity, higher = more binding, comparable within an allelic series)",–,–,"10.5 upbm affinity estimate (log intensity, higher = more binding, comparable within an allelic series)",–,–,–,–
CTGAGCGC,"9.25 upbm affinity estimate (log intensity, higher = more binding, comparable within an allelic series)","9.2 upbm affinity estimate (log intensity, higher = more binding, comparable within an allelic series)","9.31 upbm affinity estimate (log intensity, higher = more binding, comparable within an allelic series)","9.15 upbm affinity estimate (log intensity, higher = more binding, comparable within an allelic series)","9.2 upbm affinity estimate (log intensity, higher = more binding, comparable within an allelic series)","9.27 upbm affinity estimate (log intensity, higher = more binding, comparable within an allelic series)",–,–,–,–
AATATTAG,–,–,–,–,–,–,–,–,"10.5 upbm affinity estimate (log intensity, higher = more binding, comparable within an allelic series)","12.4 upbm affinity estimate (log intensity, higher = more binding, comparable within an allelic series)"
